Reference: PubChem BioAssay (EPA / NIEHS)
Several values for one entry are separate records, joined by “and”; a condition that tells them apart may be missing. Equal values may be shown once. Records with an inconclusive call do not appear. A structure can be active in one record and inactive in another. Activity calls are given as the source filed them. The calls were made as follows, unless noted: active = hit-call score of the fitted dose curve at least 0.9, where 1 is the maximum; inactive = score below 0.9.

How the values were obtained:
[1] = APR_HepG2_CellCycleArrest_1hr: Apredica 1-hour HepG2 Assay for Cell Cycle Arrest (AID 2282666); conditions: high-content imaging, actives raise or lower the signal
Procedure, shortened: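 Cell cycle arrest scored from nuclear DNA content (Hoechst 33342) using high-content imaging of fixed HepG2 cells after 1 h treatment across 0.39–200 uM, in duplicate. Gain or loss fitted relative to 0.5% DMSO.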

[2] = APR_HepG2_CellLoss_1hr: Apredica 1-hour HepG2 Assay for Cell Loss (AID 2282668); conditions: high-content imaging;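 also: curves fitted both ways against DMSO so gain or loss of cells counts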
Procedure, shortened: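 Cell number comes from high-content imaging of Hoechst-labelled nuclei in fixed HepG2 cells. Cells were exposed for 1 h to ten concentrations from 0.39 to 200 uM in 0.5% DMSO. Gain or loss was fitted against DMSO controls.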

[3] = APR_HepG2_MicrotubuleCSK_1hr: Apredica 1-hour HepG2 Assay for Microtubule CSK Stabilty (AID 2282669); conditions: HepG2 microtubule cytoskeleton imaging, actives raise or lower the signal
Procedure, shortened: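 Alpha-tubulin immunofluorescence, imaged by automated high-content microscopy with Hoechst nuclear segmentation, measured cytoskeletal change after 1 h dosing of HepG2 at 0.39–200 uM in 0.5% DMSO. Activity fitted in both directions relative to DMSO.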

[4] = APR_HepG2_NuclearSize_1hr: Apredica 1-hour HepG2 Assay for Nuclear Size (AID 2282670); conditions: high-content imaging, actives raise or lower the signal
Procedure, shortened: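 Nuclear size measured by high-content imaging of Hoechst 33342 nuclear stain after formaldehyde fixation; human HepG2 line exposed 1 hr to compounds at 0.39–200 uM in 0.5% DMSO, with bidirectional curve fitting relative to DMSO.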

[5] = APR_HepG2_MitoticArrest_1hr: Apredica 1-hour HepG2 Assay for Mitotic Arrest (AID 2282672); conditions: high-content imaging, actives raise or lower the signal
Procedure, shortened: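 Ten-point concentration series (0.39 to 200 uM, duplicates, 0.5% v/v DMSO) applied to human HepG2 liver cells for 1 hr. High-content imaging of phospho-histone H3 and Hoechst-stained nuclei after fixation and permeabilization; DMSO-normalised bidirectional fit.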

[6] = APR_HepG2_P-H2AX_1hr: Apredica 1-hour HepG2 Assay for H2AX Phosphorylation (AID 2282673); conditions: high-content imaging, actives raise or lower the signal
Procedure, shortened: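 Phospho-H2A.x immunofluorescence (1:200, FITC secondary) plus Hoechst nuclear stain, quantified by high-content imaging in HepG2 after 1 hr compound exposure. Ten concentrations, 0.39 to 200 uM, in duplicate with 0.5% DMSO; fit both directions against DMSO.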

[7] = APR_HepG2_MitoMass_1hr: Apredica 1-hour HepG2 Assay for Mitochondrial Mass (AID 2282674); conditions: high-content imaging, actives raise or lower the signal
Procedure, shortened: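 Mitochondrial mass is taken from MitoTracker Red CMXRos (250 nM, 30 min, pre-fixation) fluorescence imaged at 20x in HepG2 cells. Exposure lasted 1 hr across ten concentrations, 0.39 to 200 uM, 0.5% DMSO; DMSO baseline, bidirectional fitting.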

[8] = APR_HepG2_MitoMembPot_1hr: Apredica 1-hour HepG2 Assay for Mitochondrial Membrane Potential (AID 2282675); conditions: imaging, actives raise or lower the signal
Procedure, shortened: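 Mitochondrial membrane potential read as MitoTracker Red CMXRos intensity by automated imaging of fixed HepG2 cells. Dye at 250 nM for 30 min pre-fixation; compounds 0.39 to 200 uM for 1 hour, duplicate wells, 0.5% DMSO.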

[9] = APR_HepG2_CellCycleArrest_24hr: Apredica 24-hour HepG2 Assay for Cell Cycle Arrest (AID 2282905); conditions: imaging, actives raise or lower the signal;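 also: cell cycle arrest scored as ratio of 2N to 4N nuclear DNA content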
Procedure, shortened: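 Step one: dose HepG2 with test compounds, 0.39–200 uM, 0.5% DMSO, 24 hr. Step two: fix, permeabilize, stain nuclei with Hoechst 33342. Step three: image six fields per well at 20x, quantify DNA content, fit bidirectionally relative to DMSO.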

[10] = APR_HepG2_StressKinase_1hr: Apredica 1-hour HepG2 Assay for Stress Kinase (AID 2282906); conditions: HepG2 stress kinase (phospho-c-Jun) imaging, actives raise or lower the signal
Procedure, shortened: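 High-content imaging of phospho-c-Jun immunostaining (with Hoechst nuclear identification) after a 1 h exposure of HepG2 cells to 10 concentrations from 0.39 to 200 uM, final DMSO 0.5%. Fitted bidirectionally against DMSO.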

[11] = APR_HepG2_NuclearSize_24hr: Apredica 24-hour HepG2 Assay for Nuclear Size (AID 2282907); conditions: high-content imaging, actives raise or lower the signal
Procedure, shortened: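 After fixation and permeabilization, 24-hr-treated HepG2 cells were stained with Hoechst 33342 and imaged on an ArrayScan (20x). Doses spanned 0.39–200 uM in duplicate. Nuclear diameter changes in either direction were fitted relative to 0.5% DMSO controls.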

[12] = APR_HepG2_CellLoss_24hr: Apredica 24-hour HepG2 Assay for Cell Loss (AID 2282908); conditions: high-content imaging;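 as to AC50: fit in both directions so a hit may be cell loss or gain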
Procedure, shortened: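 Duplicate wells received compound at ten concentrations (0.39–200 uM; final DMSO 0.5% v/v). After fixation with formaldehyde, nuclei stained with Hoechst 33342 were imaged at 20x. Loss or gain of cell count was fitted relative to DMSO controls.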

[13] = APR_HepG2_MicrotubuleCSK_24hr: Apredica 24-hour HepG2 Assay for Microtubule CSK Stabilty (AID 2282909); conditions: HepG2 microtubule cytoskeleton imaging, actives raise or lower the signal
Procedure, shortened: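 Microtubule stability is scored from tubulin immunofluorescence in fixed HepG2 cells imaged at 20x. Cells receive ten compound concentrations up to 200 uM for 24 h; taxol and DMSO serve as positive and negative controls.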

[14] = APR_HepG2_MitoticArrest_24hr: Apredica 24-hour HepG2 Assay for Mitotic Arrest (AID 2282910); conditions: high-content imaging, actives raise or lower the signal
Procedure, shortened: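 Treatment lasted 24 hr in the human HepG2 line at 0.39–200 uM, solvent held at 0.5% DMSO. Fixed cells were stained with Hoechst 33342 and anti-phospho-histone H3, imaged at 20x, and analysed by gain- or loss-of-signal fitting against DMSO.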

[15] = APR_HepG2_MitoMembPot_24hr: Apredica 24-hour HepG2 Assay for Mitochondrial Membrane Potential (AID 2282911); conditions: imaging, actives raise or lower the signal
Procedure, shortened: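 HepG2 human liver cells were exposed 24 hr to compounds at 0.39–200 uM (final DMSO 0.5% v/v) in duplicate. MitoTracker Red CMXRos (250 nM, 30 min) was loaded before formaldehyde fixation; fluorescence was imaged by ArrayScan HCS and fitted bidirectionally versus DMSO.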

[16] = APR_HepG2_MitoMass_24hr: Apredica 24-hour HepG2 Assay for Mitochondrial Mass (AID 2282912); conditions: high-content imaging, actives raise or lower the signal
Procedure, shortened: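 Readout: fluorescence of MitoTracker Red CMXRos (250 nM, added 30 min pre-fixation) in fixed HepG2 cells imaged by HCS. Exposure lasted 24 hr at 0.39–200 uM; increases and decreases were both fitted relative to DMSO.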

[17] = APR_HepG2_CellLoss_72hr: Apredica 72-hour HepG2 Assay for Cell Loss (AID 2282915); conditions: high-content imaging
Procedure, shortened: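 HepG2 cells were exposed for 72 hr to compounds at 0.39–200 uM (ten concentrations, duplicate) in 0.5% v/v final DMSO. Nuclei were stained with Hoechst 33342 after 3.7% formaldehyde fixation, imaged at 20x, and counted; fits bidirectional versus DMSO.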

[18] = ACEA_ER_80hr: ACEA Biosciences xCELLigence Real-Time Cell Analysis on Estrogen Receptor Agonism for Proliferation (AID 2282667; active = hit-call score of the fitted dose curve at least 0.9, where 1 is the maximum); conditions: T47D proliferation, impedance (xCELLigence), 80 h
Procedure, shortened: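 T47D human breast cells were seeded on electrode plates, monitored overnight, then exposed continuously to compounds in eight-point 1:4 dilutions from 100 uM (max 0.5% DMSO). Impedance-based growth was read at 80 h, fitted upward relative to DMSO.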

[19] = APR_HepG2_p53Act_24hr: Apredica 24-hour HepG2 Assay for p53 Activation (AID 2282913); conditions: high-content imaging, actives raise or lower the signal;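 also: p53 protein immunofluorescence averaged per cell in HepG2 with Hoechst nuclei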
Procedure, shortened: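 HepG2 cells exposed 24 hr to compounds at 0.39–200 uM (10 concentrations, duplicate), final DMSO 0.5% v/v. After formaldehyde fixation and Triton permeabilization, p53 was immunolabeled (sheep anti-p53, Cy5 secondary) with Hoechst 33342 nuclear counterstain, then imaged by high-content fluorescence microscopy.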

[20] = APR_HepG2_CellCycleArrest_72hr: Apredica 72-hour HepG2 Assay for Cell Cycle Arrest (AID 2282914); conditions: high-content imaging, actives raise or lower the signal
Procedure, shortened: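 HepG2 cells were exposed to compounds at 0.39–200 uM (0.5% v/v DMSO final, duplicates) for 72 hr, fixed in 3.7% formaldehyde, permeabilized and stained with Hoechst 33342. Nuclear DNA content was quantified by high-content imaging; gain or loss of signal was fitted bidirectionally against DMSO.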

Measured: AC50

CCNc1nc(NC(C)C)nc(SC)n1
not listed: [18] | [19] | [20]
inactive: all other assays above

OCC(O)CO
inactive: [18]

C=CC(=O)NCNC(=O)C=C
inactive: [18] | [9] | [11] | [12] | [13] | [14] | [15] | [16] | [19] | [20] | [17]

COS(=O)(=O)OC
inactive: [18] | [9] | [11] | [12] | [13] | [14] | [15] | [16] | [19] | [20] | [17]

Cc1ccc(O)c(C)c1
inactive: [18] | [9] | [11] | [12] | [13] | [14] | [15] | [16] | [19] | [20] | [17]

Clc1ccc(C(c2ccccc2Cl)C(Cl)(Cl)Cl)cc1 (stereo not given)
active: [18] 393 nM and 193 nM | [9] 52.2 µM | [12] 70.5 µM | [13] 74.4 µM | [14] 69.4 µM | [16] 65.7 µM | [19] 75.5 µM | [20] 24.6 µM | [17] 70.6 µM
inactive: [18] | [11] | [15]

Clc1ccc(Cl)cc1
inactive: [18] | [9] | [11] | [12] | [13] | [14] | [15] | [16] | [19] | [17]

CCC(C)(c1ccc(O)cc1)c1ccc(O)cc1
active: [18] 285 nM [middle of 4 runs] | [12] 111 µM | [14] 106 µM | [15] 57.6 µM | [16] 127 µM | [19] 101 µM | [17] 108 µM
inactive: [9] | [11] | [13] | [20]

CCCCCCCCCc1ccc(O)cc1
inactive: [18] | [9] | [11] | [12] | [13] | [14] | [15] | [16] | [19] | [20] | [17]
